The list is not random: actives were taken first. Their share in the collection is about 4.6%.
SKKanGAS inh = inhibitors of SKKanGAS S. pyogenes growth in kanamycin (SK-promoter or general growth effect). inhibition, % at 7.5 µM. AID 1662. BacTiter-Glo, 6 h. 1.3% of 300,000 active;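 active = mean replicate score, as percent of positive control median, at least 50; inconclusive = mean below 50 but one replicate at or above 50; inactive = mean and every replicate below 50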;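 note: strain carries kanamycin resistance gene driven by streptokinase promoter and grows in 40 µg/ml kanamycin; loss of luminescence reflects streptokinase promoter inhibition or plain growth inhibition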
NALP3 yeast inh = inhibitors of NALP3 inflammasome in yeast | 0.39% of 330,000 active | Yeast reconstituted NLRP3/ASC/caspase-1, beta-gal luminescence, 24 h | AID 2825 | inhibition, % at 10 µM;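 active = inhibition of 50% or more; inactive = inhibition below 50%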
PfHsp90 yeast 2 = reduces growth (ATP signal) of yeast expressing P. falciparum Hsp90 | S. cerevisiae expressing PfHsp90, BacTiter-Glo ATP, 48 h; yeast lacking PDR1 and PDR3 efflux regulators | inhibition, % at 9.4 µM | 0.32% of 310,000 active | AID 504621;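 active = every replicate shows inhibition above about 80%, whatever the replicate mean, limit read from the data; inconclusive = mean inhibition reaches the set limit but some replicate falls short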
tim10-1 inh = tim10-1 yeast growth inhibition | AID 463190 | S. cerevisiae tim10-1 ts strain growth, BacTiter-Glo, 24 h | inhibition, % at 20 µM | 2.2% of 330,000 active;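 active = inhibition of at least 40%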;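 note: mutant grown at 25 °C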
tim23-1 inh = growth inhibitors of tim23-1 mutant yeast; S. cerevisiae tim23-1 growth, BacTiter-Glo luminescence, 24 h; inhibition, % at 20 µM; 1.3% of 330,000 active; AID 463212;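 active = growth inhibition of the mutant yeast at or above 50%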;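 note: temperature-sensitive mutant grown at 25 °C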
TIM10 inh = inhibits growth of TIM10 yeast strain; S. cerevisiae TIM10 strain growth, BacTiter-Glo luminescence, 24 h; inhibition, % at 10 µM; 1.4% of 330,000 active; AID 463195;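 active = inhibition of 40% or more at the single tested concentration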;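 note: wild-type TIM10 isogenic control strain grown at permissive 25 °C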
tim10-1 confirm = tim10-1 yeast growth inhibition, confirmed; shares compounds with tim10-1 inh; S. cerevisiae tim10-1 ts strain growth, BacTiter-Glo, 24 h; inhibition, % at 20 µM; 56% of 7,400 active;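 active = inhibition of yeast growth at or above a set limit in either of two repeat tests at 20 µM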;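 note: tim10-1 mutant grown at permissive 25 °C to find synthetic lethal compounds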
Large screens that a line does not name were inactive (follow-up assays come after a bar, where shown).

CCOc1ccccc1OCCCC(=O)N1CCN(S(=O)(=O)c2ccc(C)cc2)CC1	tim10-1 inh 41 | tim10-1 confirm inactive
S=c1[nH]nc(COc2ccccc2)n1/N=C/c1ccc(Br)cc1	none
Cc1nc(N2CCCCC2)c2c(C)c(C(=O)Nc3ccc4c(c3)OCCO4)sc2n1	tim10-1 inh 46 | tim10-1 confirm 31
CCOc1cc(C(=O)NC(=S)Nc2cccnc2)cc(OCC)c1OCC	tim10-1 inh 43.2 | tim10-1 confirm inactive
Cn1cc(CCC(=O)NCCCc2ccccc2)c2ccccc21	none
Cc1ccc(C(C)C)c(OCC(=O)Nn2c(C)nc3ccccc3c2=O)c1	tim10-1 inh 47 | tim10-1 confirm inactive
COc1ccccc1-c1ccc(/C=C2\C=CC(=O)O2)o1	tim10-1 inh 48 | tim10-1 confirm 36
CC(O)(CS(=O)(=O)Cc1ccc(Cl)cc1)C(=O)Nc1cccc(C(F)(F)F)c1 (stereo not drawn)	none
CC(=O)[C@H]1[C@H](c2cccc(Cl)c2)C(C#N)(C#N)[C@@H]2c3ccccc3C=CN21	tim10-1 inh 48.0 (no result: SKKanGAS inh, PfHsp90 yeast 2) | tim10-1 confirm inactive
O=C(COc1ccccc1)Nc1ccc(S(=O)(=O)N2CCCC2)cc1	tim10-1 inh 41 | tim10-1 confirm inactive
COc1ccc(-c2nc(C)ncc2-c2ccccc2)c(O)c1	tim10-1 inh 41 | tim10-1 confirm inactive
C=CCN1C(=O)/C(=C\c2ccc(OC(=O)c3ccco3)c(OC)c2)SC1=S	none
COc1cccc(C(C(=O)NCC2CCCO2)N(C(=O)Cn2nnc3ccccc32)c2ccccc2C(C)=O)c1OC (stereo not drawn)	none
COc1cc(Cl)c(C)cc1NC(=O)COC(=O)c1ccc(CN2CCCC2=O)cc1	none (no result: SKKanGAS inh)
NC(=O)CC(NC(=O)c1cccc(Br)c1)c1ccc(NCC2CC2)c([N+](=O)[O-])c1 (stereo not drawn)	none
CCOC(=O)c1[nH]c2ccc(OC)cc2c1NC(=O)c1ccccc1C(=O)O	none
CCC(Oc1ccccc1)C(=O)N1CCN(S(=O)(=O)c2ccccc2)CC1 (stereo not drawn)	none (no result: SKKanGAS inh)
C/C=C(\C)CN1CCCC(N(C)CCc2ccc(OC)c(OC)c2)C1 (stereo not drawn)	none
Cc1cc(=O)oc2c(O)c(O)ccc12	none (no result: SKKanGAS inh, NALP3 yeast inh, tim10-1 inh, tim23-1 inh, TIM10 inh)
COc1ccc(OC)c2nc(-c3ccc4c(c3)OCO4)ccc12	tim10-1 inh 41.2 | tim10-1 confirm 34.5
CN1CCN(C2Cc3ccccc3Sc3ccc(Cl)cc32)CC1 (stereo not drawn)	tim10-1 inh 52 (no result: SKKanGAS inh) | tim10-1 confirm 36
CN(C1=C(N2CCOCC2)C(=O)c2ccccc2C1=O)c1ccccc1	tim10-1 inh 44.9 | tim10-1 confirm inactive
COc1ccc(NC(=O)c2ccc3c(=O)n(CC4CCCO4)c(=S)[nH]c3c2)c(OC)c1 (stereo not drawn)	none
COC(=O)c1ccc(COc2ccccc2/C=C(\C#N)C(=O)Nc2c(C)cc(C)cc2C)cc1	tim10-1 inh 47 | tim10-1 confirm inactive
COc1ccc(/C=C2\SC(=S)N(CCCC(=O)N3CCN(C)CC3)C2=O)cc1OC	none (no result: SKKanGAS inh, NALP3 yeast inh, tim10-1 inh, tim23-1 inh, TIM10 inh)
CC(C)(C)OC(=O)N1CCN(C(=O)c2[nH]cnc2C(=O)Nc2cccc(Cl)c2)CC1	none (no result: SKKanGAS inh)
C=CCOC(=O)c1c(C)nc2cc3c(cc2c1C)OCO3	none
CN(CCc1ccccn1)C1CC(=O)N(c2ccc(Cl)cc2)C1=O (stereo not drawn)	tim10-1 inh 40.5 | tim10-1 confirm 34.2
Brc1ccc(-c2nn3c(Cc4ccccc4)nnc3s2)o1	tim10-1 inh 41.5 | tim10-1 confirm inactive
Cc1nn(Cc2ccc(Cl)cc2)c(C)c1NC(=O)c1c(-c2ccccc2)noc1C	tim10-1 inh 43 (no result: PfHsp90 yeast 2) | tim10-1 confirm 44
COc1ccc(N2CCN(C(=O)COC(=O)c3ccc(-n4nc(C)cc4C)cc3)CC2)cc1	none (no result: SKKanGAS inh)
CNc1nc(-c2ccccn2)nnc1-c1ccccc1	tim10-1 inh 44.6 | tim10-1 confirm 32.1
COc1ccccc1/C=C/CN1CCNC(=O)C1CC(=O)NCCc1cnccn1 (stereo not drawn)	none
COc1ccc(S(=O)(=O)NCc2ccco2)cc1NC(=O)c1ccccc1	none
COc1ccc2c(c1)C1C=CCC1C(c1cc3c(cc1Br)OCO3)N2 (stereo not drawn)	tim10-1 inh 51 (no result: PfHsp90 yeast 2) | tim10-1 confirm 38
Fc1ccc(Oc2nc(-c3ccccc3)nnc2C(F)(F)F)cc1	tim10-1 inh 50 (no result: PfHsp90 yeast 2) | tim10-1 confirm inactive
COc1ccc(Cl)cc1Nc1nc(NCCO)nc(N2CCCC2)n1	none
CC(C)(C)c1ccc(C(=O)CC(Sc2ccc(Cl)cc2)C(=O)O)cc1 (stereo not drawn)	PfHsp90 yeast 2 81.3, tim10-1 inh 40.7 | tim10-1 confirm 50.8
COC(CN(C(=O)CCl)C(C(=O)NC1CCCCC1)c1ccccc1C)OC (stereo not drawn)	tim10-1 inh 43 | tim10-1 confirm 32
COc1ccc(O)c(CN2CCC(n3nccc3NC(=O)c3ccccc3Cl)CC2)c1	none
COC(=O)c1c(NC(=O)Cc2ccccc2)sc2c1CC(C)(C)NC2(C)C	none
Cc1cc(=O)oc2cc(OC(=O)CCCCCN3C(=O)c4ccccc4C3=O)ccc12	tim10-1 inh 48.7 | tim10-1 confirm 42.9
S=c1[nH]nc(COc2ccccc2)n1/N=C/c1cccs1	tim10-1 inh 41.6 | tim10-1 confirm inactive
NS(=O)(=O)c1ccc(-c2ccc(/C=N/Nc3ccc(C(=O)O)cc3)o2)cc1	none
COC(CN(C(=O)CCl)C(C(=O)NC1CCCCC1)c1ccc(Cl)cc1)OC (stereo not drawn)	tim10-1 inh 43 | tim10-1 confirm inactive
Cc1ccccc1N/N=C/c1c(C)nc2ccccn12	tim10-1 inh 44.9 | tim10-1 confirm inactive
O=C(c1cc(C(=O)c2ccco2)cc(C(=O)c2ccco2)c1)c1ccco1	none
COC(=O)C1=C(C)N=c2s/c(=C3\C(=O)Nc4ccccc43)c(=O)n2C1c1ccccc1 (stereo not drawn)	tim10-1 inh 40 (no result: PfHsp90 yeast 2) | tim10-1 confirm inactive
O=C(c1ccc(Oc2ccccc2)cc1)c1nc2c(n1O)CCCC2	tim10-1 inh 41.0 (no result: PfHsp90 yeast 2) | tim10-1 confirm inactive
COc1cccc(-n2cc(-c3ccc(F)cc3)[nH]c2=S)c1	tim10-1 inh 46.0 | tim10-1 confirm inactive
Cc1ccc2cc(CN(CC3CCCO3)C(=S)Nc3ccccc3)c(=O)[nH]c2c1 (stereo not drawn)	tim10-1 inh 44.2 | tim10-1 confirm inactive
COc1cccc(CNc2cccc3cccnc23)c1O	none
CC1=C(/C=C/C(C)=C/C=C/C(C)=C/CO)C(C)(C)CCC1	tim10-1 inh 43.6 | tim10-1 confirm inactive
